TDP1 cell noCPT: qHTS for Inhibitors of human tyrosyl-DNA phosphodiesterase 1 (TDP1): qHTS in cells in absence of CPT; Potency, µM (titrated, usually from 46.2 µM), actives largely listed as inhibitors; DT40 Tdp1-/- hTDP1 cells, no CPT, ATP luminescence, 48 h; actives 15% (n = 420,000); note: nearly all actives have a fitted effect of over 55% in size
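Seeded 400 DT40-hTDP1 cells/well (vehicle DMSO, no 20 nM CPT); pinned compounds; ≥48 hr at 37 °C; CellTiter-Glo luminescence as viability measure.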
ELG1 DNA repair: ELG1-dependent DNA repair inhibition. HEK293T ELG1-luciferase reporter, luminescence, 16 h; DNA damage induced by 5-fluorouridine. Potency, µM (highest dose often 46.1 µM), actives largely listed as inhibitors. actives 2.3% (n = 330,000). AID 504467; note: nearly all actives have a fitted effect of over 55% in size
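Luminescence from the luciferase reporter, measured 30 min after ONE-Glo reagent at room temperature, was the read-out. Beforehand, 2,000 cells per well were exposed for 16 hr at 37 °C to 5-fluorouridine together with compound or vehicle.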
TDP1 block: inhibitors of human tyrosyl-DNA phosphodiesterase TDP1. Potency, µM (series often up to 130 µM), usual class: inhibitors. actives 0.28% (n = 350,000). Q9NUW8. recombinant TDP1, AlphaScreen DNA substrate cleavage; note: nearly all actives have a fitted effect of over 40% in size
Target sequence (Q9NUW8 whole entry, looked up): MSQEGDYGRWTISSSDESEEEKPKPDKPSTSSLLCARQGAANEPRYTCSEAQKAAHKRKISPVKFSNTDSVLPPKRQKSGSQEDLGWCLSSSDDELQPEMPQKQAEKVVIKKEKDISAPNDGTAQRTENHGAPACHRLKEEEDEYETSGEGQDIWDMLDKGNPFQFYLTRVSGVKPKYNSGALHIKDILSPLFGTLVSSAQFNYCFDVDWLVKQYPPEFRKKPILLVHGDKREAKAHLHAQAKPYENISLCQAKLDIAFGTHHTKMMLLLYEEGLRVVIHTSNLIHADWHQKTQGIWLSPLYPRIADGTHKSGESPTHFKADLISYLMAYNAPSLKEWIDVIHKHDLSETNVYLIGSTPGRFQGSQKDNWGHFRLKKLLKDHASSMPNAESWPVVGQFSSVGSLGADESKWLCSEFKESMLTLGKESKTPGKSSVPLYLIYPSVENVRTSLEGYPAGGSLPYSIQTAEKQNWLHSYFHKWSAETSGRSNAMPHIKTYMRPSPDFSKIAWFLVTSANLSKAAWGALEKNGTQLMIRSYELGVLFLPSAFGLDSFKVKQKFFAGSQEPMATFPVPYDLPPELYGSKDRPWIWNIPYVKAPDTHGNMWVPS
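Signal: AlphaScreen proximity between streptavidin donor and anti-FITC acceptor beads on intact substrate. Reaction: Tdp1 1 nM, substrate 15 nM final, 5 min RT after 15 min compound preincubation.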
Giardia killer: Giardia lamblia killing | actives 0.15% (n = 340,000) | Giardia lamblia trophozoite viability | activity change, % at 7.66 µM, hits read low; in the data active = activity change below about -80%; inconclusive = between about -30% and that limit;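 note: parasites exposed to compound for two days anaerobically before the ATP read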
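Media and compound were dispensed first, then trophozoites at 100 cells/well; plates sat 48 hrs at 37 deg C without oxygen before ATP luminescence reagent was added and read after 15-30 min at room temperature.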
IL1B secr inh: blocks inflammasome-driven IL-1 beta release; actives 4.7% (n = 360,000); activity change, % at 57.5 µM; THP-1 LPS/ATP IL-1B secretion, AlphaLISA, 16 h; active compounds read low; in the data active = activity change below about -50%; inconclusive = mostly about -30% to -49%
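Secreted IL-1B measured by AlphaLISA bead assay after 16 h compound exposure of THP-1 cells; compounds (final up to 57.5 uM) added 1 h before LPS (250 ng/mL) and ATP (1.25 mM) stimulation; lower signal means less secretion.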
TDP1 cell CPT: growth inhibition of DT40 Tdp1-/-;hTDP1 cells with camptothecin (screen for TDP1 inhibitors). actives 12% (n = 420,000). Potency, µM (titrated, usually from 46.2 µM), usual class: inhibitors. chicken DT40 Tdp1-/-;hTDP1 cells + 20 nM CPT, ATP luminescence, 48 h. AID 686979; note: nearly all actives have a fitted effect of over 55% in size
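Cell growth measured by CellTiter-Glo luminescence after a minimum 48 h, 37 C compound exposure with 20 nM CPT in Tdp1-knockout DT40 cells stably expressing hTDP1, seeded 400/well; qHTS titration format.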
Numbers stand for hits; . = inactive; ? = inconclusive; / = no result shown; [ ] = dose if it differs, or a comment. This is a sample that favours compounds with a hit; in the whole collection about 19% have one here. Unless noted, calls come from the whole dose curve; as a rule, active = well fitted curve in the direction sought with a large enough effect; inconclusive = small, poorly fitted or top-dose-only effect, or another doubt; inactive = no such curve, though single readings can be large; an effect the other way counts as inactive or inconclusive.

SMILES | TDP1 cell noCPT | ELG1 DNA repair | TDP1 block | Giardia killer | IL1B secr inh | TDP1 cell CPT
CC(C)CN1CC[C@@]2(CCCN(S(=O)(=O)c3ccccc3)C2)C1 | . | / | / | / | / | .
COc1ccc(C(C(=O)NC2CCCC2)N(C(=O)c2ccoc2C)c2cc(C)cc(C)c2)cc1 (stereo not given) | 29µM | . | . | . | ? | 26µM
Cc1cc(N2CCN(C)CC2)nc2ccc(NC(=O)Nc3ccccc3Br)cc12 | 15µM | / | . | / | / | 21µM
O=C(COc1ccccc1Cl)Nc1cc(NC(=O)COc2ccccc2Cl)cc(C(=O)O)c1 | . | ? | 35µM | . | . | .
O=C(Nc1ccn(CCCNC2CCN(Cc3ccccc3)CC2)c(=O)n1)OCc1ccccc1 | 18µM | / | / | / | . | ?
Cc1ccc(C(OCC(O)CNC(C)c2ccccc2)c2ccccc2)cc1 (stereo not given) | 12µM | . | . | . | -107 | 7.3µM
O=C(CC1C(=O)NCCN1C(=O)Nc1ccc(C(F)(F)F)cc1)Nc1ccc(F)cc1 (stereo not given) | ? | . | / | . | ? | ?
CCOC1CCCc2oc(-c3ccsc3)c(-c3cnc(OC)nc3)c21 (stereo not given) | 23µM | / | / | / | . | ?
Cc1nn(-c2ccccc2)c(OC(=O)C(C)C)c1Sc1ccc(Cl)cc1 | 10µM | / | . | / | / | ?
O=C(CN1C2CCCC1CC(NC(=O)c1ccccc1)C2)Nc1ccccc1C(F)(F)F (stereo not given) | 16µM | ? | / | . | . | ?
CCCCS/C(N)=N/N=C/c1cc(C)ccc1O | 5.17µM | ? | . | ? | . | 4.11µM
O=C(CC(SCc1ccco1)c1ccc(O)cc1)c1cccs1 (stereo not given) | 23.1µM | ? | . | . | -52.4 | ?
COc1cccc(NC(=S)/C(=C(\[O-])c2ccc(C)c([N+](=O)[O-])c2)[n+]2ccccc2)c1 | . | ? | . | . | . | .
COc1ccc(S(=O)(=O)N2CCOCC2)cc1NC(=O)c1sccc1C | ? | . | . | . | . | ?
O=C(COc1ccccc1)N=C1SC2CS(=O)(=O)CC2N1CCc1ccccc1 (stereo not given) | . | . | . | . | . | .
Clc1ccc2oc(SCc3cccnc3)nc2c1 | . | ? | / | . | . | .
CCC(c1nnnn1-c1ccc2c(c1)OCCO2)N1CCN(C(=O)c2ccco2)CC1 (stereo not given) | ? | / | / | / | . | ?
CCNC(=S)N1CCC(c2nc3ccccc3s2)CC1 | ? | . | . | . | . | .
O=C(CCCCCn1c(=O)[nH]c2ccccc2c1=O)N1CCN(c2cccc(C(F)(F)F)c2)CC1 | 0.58µM | / | . | / | / | 0.58µM
CCOC(=O)Cc1csc(NC(=O)c2cc(C)on2)n1 | . | / | / | ? | . | .
CC1c2ccccc2SC(CCCN(C)C)c2ccccc21 (stereo not given) | ? | . | . | . | -52 | 16µM
O=C1CCCN1C(=O)CSc1ncnc2sccc12 | . | . | 50.1µM | . | . | .
CC(=O)NCCNC(=O)c1ccc2c(c1)S(=O)(=O)c1ccccc1C2=O | . | . | .[0.0935 µM] | . | . | .
O=C(Nc1ccc(S(=O)(=O)N2CCOCC2)cc1)C1CC1 | . | . | . | . | . | .
Oc1ccc(/C=N\Nc2nncc(-c3ccccc3)n2)cc1 | ? | . | . | . | ? | ?
SMILES | TDP1 cell noCPT | ELG1 DNA repair | TDP1 block | Giardia killer | IL1B secr inh | TDP1 cell CPT
CC(C)COc1cccc(C(=O)Nc2ccc(N3CCOCC3)cc2N2CCOCC2)c1 | 13µM | ? | . | . | . | ?
Cc1ccc(NC(=O)c2cc3ccccc3o2)cc1Cl | ? | ? | . | . | -52 | ?
CC1=C(C(=O)N(C(C)C)C(C)C)CC(CC(=O)NC2CC2)C(=O)N1Cc1ccccc1 (stereo not given) | . | / | / | / | . | .
COCCNc1nc(NCc2cccc(Cl)c2)c2cnn(C)c2n1 | 14.6µM | / | . | / | / | ?
COc1ccc2nc(Nc3nc(CSc4nnc(C)s4)cc(=O)[nH]3)nc(C)c2c1 | / | . | . | / | / | /
O=c1c(-c2ccc(F)cc2)nc2cncnc2n1Cc1ccccc1 | 16.4µM | / | / | / | / | ?
O=C(N=C1SC2CS(=O)(=O)CC2N1c1ccc(Br)cc1)C1CCCO1 (stereo not given) | . | . | . | . | . | .
Cc1ccc(C(=O)Nc2cccc(-c3nc(CNC(=O)C4CCCCC4)c(C)o3)c2)s1 | . | / | / | / | / | .
C/C(=N\Nc1nc2ccccc2[nH]1)c1ccc(N2CCOCC2)cc1 | 16µM | ? | . | ? | -96 | ?
COc1ccccc1C1CN(CCNC(=O)c2ccccc2Cl)Cc2ccccc2O1 (stereo not given) | . | / | / | / | / | .[9.04 µM]
NS(=O)(=O)c1ccc(CCNc2ncnc3sccc23)cc1 | 5.8µM | ? | . | . | . | 7.3µM
O=C1NC(=Nc2ccccc2)SC1(CO)CO | . | . | / | . | . | .
O=C(NCC(c1ccco1)S(=O)(=O)c1cccs1)c1ccccc1F (stereo not given) | ? | / | . | / | / | .
COc1ccc(C(c2nnnn2C(C)(C)C)N2CCN(c3nc4ccccc4s3)CC2)cc1OC (stereo not given) | . | . | . | . | . | ?
CCOc1ccc(NC(=O)CCc2c(C)nc3c(c(C)nn3-c3ccccc3)c2C)cc1 | . | / | . | / | / | .
CC(C)CCN1C(=O)c2ccc(C(=O)N3CCCCC3)cc2C1=O | . | . | / | . | . | .
CCOCCCNc1ccc(N2C(=O)C3CCCCC3C2=O)cc1[N+](=O)[O-] (stereo not given) | . | . | . | . | . | ?
CCOCCCNC(=O)c1cc(Sc2cccc(Cl)c2)nc2ccccc12 | 15µM | / | . | / | / | ?
O=C(CN1CCCC1)N/N=C/c1c(O)ccc2ccccc12 | ? | 5.17µM | . | . | . | ?
CCn1c(C)c(C)c2cc(C(=O)NCC(C)c3ccccc3)ccc21 (stereo not given) | 29µM | / | . | / | / | 16µM
COc1cccc(OCC(O)CN2CCc3ccccc3C2)c1 (stereo not given) | . | . | . | . | . | ?
COC(=O)c1cc(Sc2c(Cl)cccc2Cl)ccn1 | 2.31µM | . | . | . | . | .
CCCCc1nc2c(c3c1CC(C)OC3)CN(CCC(C)C)CC2 (stereo not given) | / | / | .[21 µM] | / | / | /
Cc1nn2cc(-c3cccc(Cl)c3)cnc2c1Cl | 14.6µM | ? | . | . | . | 16.4µM
